Assay [1] deals with T1, Ephrin type-A receptor 3 (Homo sapiens) (UniProt P29320).
T1 sequence (whole entry): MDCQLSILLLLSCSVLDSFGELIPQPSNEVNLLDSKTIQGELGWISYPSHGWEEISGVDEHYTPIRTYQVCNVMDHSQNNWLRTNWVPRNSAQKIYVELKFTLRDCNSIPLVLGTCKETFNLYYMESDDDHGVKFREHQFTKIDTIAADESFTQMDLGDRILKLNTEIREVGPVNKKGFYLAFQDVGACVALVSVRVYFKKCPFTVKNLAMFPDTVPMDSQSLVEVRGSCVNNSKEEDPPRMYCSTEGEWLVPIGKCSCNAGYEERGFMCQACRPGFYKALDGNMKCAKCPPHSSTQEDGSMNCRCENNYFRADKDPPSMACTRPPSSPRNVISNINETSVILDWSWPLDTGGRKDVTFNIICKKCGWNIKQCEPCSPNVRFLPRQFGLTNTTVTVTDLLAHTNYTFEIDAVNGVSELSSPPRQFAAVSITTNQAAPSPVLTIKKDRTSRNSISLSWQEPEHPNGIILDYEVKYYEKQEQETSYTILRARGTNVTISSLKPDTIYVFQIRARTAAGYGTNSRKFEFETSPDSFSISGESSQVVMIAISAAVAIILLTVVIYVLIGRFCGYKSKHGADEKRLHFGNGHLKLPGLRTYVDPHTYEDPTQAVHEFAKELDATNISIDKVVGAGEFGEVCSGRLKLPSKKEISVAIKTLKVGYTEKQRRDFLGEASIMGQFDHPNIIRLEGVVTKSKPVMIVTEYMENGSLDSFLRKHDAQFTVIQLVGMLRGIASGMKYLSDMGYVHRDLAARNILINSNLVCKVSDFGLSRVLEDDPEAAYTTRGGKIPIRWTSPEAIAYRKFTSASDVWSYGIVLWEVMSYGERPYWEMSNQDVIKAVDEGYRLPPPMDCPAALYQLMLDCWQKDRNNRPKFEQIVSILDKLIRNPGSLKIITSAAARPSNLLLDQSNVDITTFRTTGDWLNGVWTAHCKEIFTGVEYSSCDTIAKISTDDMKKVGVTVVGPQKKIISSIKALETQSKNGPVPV
Particulars: at 10 µM.

Assay [2] concerns the target Ephrin type-A receptor 7 (Homo sapiens) (UniProt Q15375). Particulars: at 1 µM.
Assay [3] has the same target. To be noted: at 10 µM.
Assay [4] concerns the target T2, Ephrin type-A receptor 8 (Homo sapiens) (UniProt P29322).
T2 sequence (whole entry): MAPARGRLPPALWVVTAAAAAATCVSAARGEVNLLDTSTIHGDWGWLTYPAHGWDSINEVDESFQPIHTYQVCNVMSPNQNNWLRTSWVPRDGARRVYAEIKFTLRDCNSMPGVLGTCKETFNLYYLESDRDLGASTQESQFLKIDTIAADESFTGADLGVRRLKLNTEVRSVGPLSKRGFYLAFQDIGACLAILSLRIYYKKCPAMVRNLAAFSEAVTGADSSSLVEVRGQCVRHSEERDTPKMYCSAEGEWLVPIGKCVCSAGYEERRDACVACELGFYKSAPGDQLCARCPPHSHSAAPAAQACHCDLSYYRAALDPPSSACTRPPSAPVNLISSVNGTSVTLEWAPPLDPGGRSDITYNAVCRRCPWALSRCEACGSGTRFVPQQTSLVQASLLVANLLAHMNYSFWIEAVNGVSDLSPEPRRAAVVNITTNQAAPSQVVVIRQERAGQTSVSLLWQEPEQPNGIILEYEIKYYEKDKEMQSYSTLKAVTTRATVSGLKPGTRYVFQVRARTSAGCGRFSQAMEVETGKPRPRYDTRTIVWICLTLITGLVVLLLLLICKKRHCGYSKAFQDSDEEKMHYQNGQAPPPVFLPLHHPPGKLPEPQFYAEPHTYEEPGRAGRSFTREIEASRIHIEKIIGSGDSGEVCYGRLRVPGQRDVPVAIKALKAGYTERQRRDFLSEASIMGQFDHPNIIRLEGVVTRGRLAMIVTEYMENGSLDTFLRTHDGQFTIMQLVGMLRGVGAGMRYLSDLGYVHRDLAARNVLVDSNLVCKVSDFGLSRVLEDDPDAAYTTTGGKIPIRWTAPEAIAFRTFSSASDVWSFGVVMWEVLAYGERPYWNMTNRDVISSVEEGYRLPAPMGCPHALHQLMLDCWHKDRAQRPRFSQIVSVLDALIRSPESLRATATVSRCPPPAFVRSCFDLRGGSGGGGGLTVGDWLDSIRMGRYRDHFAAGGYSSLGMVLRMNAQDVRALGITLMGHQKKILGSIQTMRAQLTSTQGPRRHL
Particulars: at 1 µM.

Assay [5] concerns the target T2, Ephrin type-A receptor 8 (Homo sapiens). To be noted: at 10 µM.
The target of assay [6] is T3, Ephrin type-B receptor 1 (Homo sapiens) (UniProt P54762).
T3 sequence (whole entry): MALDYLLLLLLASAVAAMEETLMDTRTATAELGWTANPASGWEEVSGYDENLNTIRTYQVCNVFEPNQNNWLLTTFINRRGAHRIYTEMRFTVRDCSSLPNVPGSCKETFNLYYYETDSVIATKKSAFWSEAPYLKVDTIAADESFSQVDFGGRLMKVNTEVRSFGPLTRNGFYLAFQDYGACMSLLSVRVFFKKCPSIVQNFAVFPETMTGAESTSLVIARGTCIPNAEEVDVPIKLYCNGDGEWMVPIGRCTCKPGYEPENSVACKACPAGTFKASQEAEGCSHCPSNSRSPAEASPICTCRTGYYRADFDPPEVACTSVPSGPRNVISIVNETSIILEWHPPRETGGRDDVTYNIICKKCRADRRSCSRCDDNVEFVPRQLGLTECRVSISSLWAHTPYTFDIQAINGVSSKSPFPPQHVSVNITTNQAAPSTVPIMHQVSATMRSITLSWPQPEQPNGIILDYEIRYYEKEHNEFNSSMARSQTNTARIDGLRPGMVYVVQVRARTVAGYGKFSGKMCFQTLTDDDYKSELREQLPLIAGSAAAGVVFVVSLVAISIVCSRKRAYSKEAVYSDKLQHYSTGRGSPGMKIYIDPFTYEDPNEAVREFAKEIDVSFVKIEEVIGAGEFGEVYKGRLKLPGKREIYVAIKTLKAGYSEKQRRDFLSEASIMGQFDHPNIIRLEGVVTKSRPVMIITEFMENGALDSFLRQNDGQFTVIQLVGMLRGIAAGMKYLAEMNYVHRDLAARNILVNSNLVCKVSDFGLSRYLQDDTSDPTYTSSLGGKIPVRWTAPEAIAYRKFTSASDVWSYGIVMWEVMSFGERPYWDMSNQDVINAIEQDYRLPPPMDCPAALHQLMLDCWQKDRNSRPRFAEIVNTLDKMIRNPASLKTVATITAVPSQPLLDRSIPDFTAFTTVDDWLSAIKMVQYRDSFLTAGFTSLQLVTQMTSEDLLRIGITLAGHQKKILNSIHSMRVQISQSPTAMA
To be noted: at 1 µM.

Assay [7] concerns the target T3, Ephrin type-B receptor 1 (Homo sapiens). To be noted: at 10 µM.
The target of assay [8] is T4, Ephrin type-B receptor 4 (Homo sapiens) (UniProt P54760).
T4 sequence (whole entry): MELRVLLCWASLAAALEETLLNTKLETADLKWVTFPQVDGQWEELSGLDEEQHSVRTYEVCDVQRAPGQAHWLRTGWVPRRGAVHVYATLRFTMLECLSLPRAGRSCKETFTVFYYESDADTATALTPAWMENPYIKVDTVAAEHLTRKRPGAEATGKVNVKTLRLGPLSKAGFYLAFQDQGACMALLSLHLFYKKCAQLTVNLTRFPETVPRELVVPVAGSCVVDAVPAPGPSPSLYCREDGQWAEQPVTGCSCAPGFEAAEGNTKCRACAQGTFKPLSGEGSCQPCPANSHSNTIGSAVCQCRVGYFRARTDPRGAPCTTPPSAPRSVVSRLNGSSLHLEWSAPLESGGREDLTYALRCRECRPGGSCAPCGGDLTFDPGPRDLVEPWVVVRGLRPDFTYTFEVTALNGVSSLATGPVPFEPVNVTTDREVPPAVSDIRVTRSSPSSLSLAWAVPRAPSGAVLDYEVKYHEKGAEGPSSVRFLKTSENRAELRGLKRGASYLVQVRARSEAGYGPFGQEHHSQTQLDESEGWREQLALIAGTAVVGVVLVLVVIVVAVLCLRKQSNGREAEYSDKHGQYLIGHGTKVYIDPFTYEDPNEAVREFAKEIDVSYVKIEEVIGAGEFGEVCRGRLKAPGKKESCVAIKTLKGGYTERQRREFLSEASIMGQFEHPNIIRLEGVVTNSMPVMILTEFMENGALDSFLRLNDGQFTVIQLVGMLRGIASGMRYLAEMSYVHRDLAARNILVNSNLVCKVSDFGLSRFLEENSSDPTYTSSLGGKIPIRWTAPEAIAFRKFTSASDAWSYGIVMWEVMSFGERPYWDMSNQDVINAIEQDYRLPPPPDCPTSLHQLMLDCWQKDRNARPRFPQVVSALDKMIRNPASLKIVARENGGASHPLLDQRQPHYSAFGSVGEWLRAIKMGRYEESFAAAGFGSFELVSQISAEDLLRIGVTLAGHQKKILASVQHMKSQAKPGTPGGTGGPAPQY
To be noted: at 1 µM.

Assay [9] has as its target T4, Ephrin type-B receptor 4 (Homo sapiens). To be noted: at 10 µM.
Assay [10] addresses Receptor tyrosine-protein kinase erbB-4 (Homo sapiens) (UniProt Q15303). Particulars: at 1 µM.
Assay [11] has the same target. Particulars: at 10 µM.
Assay [12] has as its target Focal adhesion kinase 1 (Homo sapiens) (UniProt Q05397). Particulars: at 1 µM.
For assay [13], the target named is Ephrin type-A receptor 5 (Homo sapiens) (UniProt P54756). To be noted: at 10 µM.
The target of assay [14] is T5, Ephrin type-B receptor 2 (Homo sapiens) (UniProt P29323).
T5 sequence (whole entry): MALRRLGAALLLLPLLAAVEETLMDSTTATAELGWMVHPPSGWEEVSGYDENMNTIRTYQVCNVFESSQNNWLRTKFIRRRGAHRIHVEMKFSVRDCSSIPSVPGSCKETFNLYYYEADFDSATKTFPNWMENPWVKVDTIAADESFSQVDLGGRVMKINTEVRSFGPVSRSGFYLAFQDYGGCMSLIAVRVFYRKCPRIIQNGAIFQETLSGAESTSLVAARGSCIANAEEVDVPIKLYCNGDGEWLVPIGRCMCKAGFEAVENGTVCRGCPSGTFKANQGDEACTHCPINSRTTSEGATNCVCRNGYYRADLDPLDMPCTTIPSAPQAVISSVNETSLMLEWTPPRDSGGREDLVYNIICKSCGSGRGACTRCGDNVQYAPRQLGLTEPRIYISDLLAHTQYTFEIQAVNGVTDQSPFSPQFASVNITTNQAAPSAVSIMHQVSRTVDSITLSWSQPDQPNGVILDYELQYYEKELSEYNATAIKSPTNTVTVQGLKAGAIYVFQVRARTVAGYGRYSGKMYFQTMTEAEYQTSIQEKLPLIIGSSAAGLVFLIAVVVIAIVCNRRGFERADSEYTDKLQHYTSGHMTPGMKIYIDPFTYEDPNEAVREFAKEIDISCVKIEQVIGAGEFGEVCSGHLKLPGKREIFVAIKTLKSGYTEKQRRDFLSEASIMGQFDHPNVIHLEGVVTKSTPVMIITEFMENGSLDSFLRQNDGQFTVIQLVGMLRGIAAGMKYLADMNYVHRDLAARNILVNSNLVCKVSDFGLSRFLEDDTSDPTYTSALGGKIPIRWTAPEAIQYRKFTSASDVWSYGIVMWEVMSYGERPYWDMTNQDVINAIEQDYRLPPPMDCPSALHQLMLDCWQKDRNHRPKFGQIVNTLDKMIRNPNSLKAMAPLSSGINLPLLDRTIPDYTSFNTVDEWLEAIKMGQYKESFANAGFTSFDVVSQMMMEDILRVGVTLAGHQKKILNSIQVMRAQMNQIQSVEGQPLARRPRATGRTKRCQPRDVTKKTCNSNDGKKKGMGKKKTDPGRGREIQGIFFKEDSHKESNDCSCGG
Particulars: at 10 µM.

Broadly, the residual activity is the signal under treatment as a percentage of the control signal.

Each structure is given as a SMILES string.

Chain of Ephrin type-A receptor 7 (Homo sapiens) (Q15375 28-998 limits assumed): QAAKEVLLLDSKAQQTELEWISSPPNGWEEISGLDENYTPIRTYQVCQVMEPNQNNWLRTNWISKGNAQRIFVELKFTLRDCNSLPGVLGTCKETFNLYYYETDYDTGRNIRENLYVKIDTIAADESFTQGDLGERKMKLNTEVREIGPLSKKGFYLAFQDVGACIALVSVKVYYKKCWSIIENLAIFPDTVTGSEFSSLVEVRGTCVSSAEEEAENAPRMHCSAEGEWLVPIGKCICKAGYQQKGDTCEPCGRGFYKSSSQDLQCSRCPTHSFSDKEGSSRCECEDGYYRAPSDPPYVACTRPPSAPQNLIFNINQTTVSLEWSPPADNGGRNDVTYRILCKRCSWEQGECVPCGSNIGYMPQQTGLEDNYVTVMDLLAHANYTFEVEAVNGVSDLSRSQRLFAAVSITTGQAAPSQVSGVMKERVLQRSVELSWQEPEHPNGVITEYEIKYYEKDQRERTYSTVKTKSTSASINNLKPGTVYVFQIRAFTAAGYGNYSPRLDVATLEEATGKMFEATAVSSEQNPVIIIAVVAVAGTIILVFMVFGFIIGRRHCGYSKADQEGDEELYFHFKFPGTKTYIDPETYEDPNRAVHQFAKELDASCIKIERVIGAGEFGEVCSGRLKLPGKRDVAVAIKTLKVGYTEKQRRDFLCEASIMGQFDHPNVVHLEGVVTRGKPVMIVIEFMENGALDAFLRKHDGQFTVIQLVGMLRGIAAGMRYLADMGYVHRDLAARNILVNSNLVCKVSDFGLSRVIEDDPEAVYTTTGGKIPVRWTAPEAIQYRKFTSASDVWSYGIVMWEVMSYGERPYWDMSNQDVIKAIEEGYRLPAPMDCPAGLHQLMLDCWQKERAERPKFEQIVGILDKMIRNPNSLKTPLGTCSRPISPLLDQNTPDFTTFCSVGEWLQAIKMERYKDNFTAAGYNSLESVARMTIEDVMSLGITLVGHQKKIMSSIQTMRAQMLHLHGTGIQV
Chain of Receptor tyrosine-protein kinase erbB-4 (Homo sapiens) (Q15303 whole entry): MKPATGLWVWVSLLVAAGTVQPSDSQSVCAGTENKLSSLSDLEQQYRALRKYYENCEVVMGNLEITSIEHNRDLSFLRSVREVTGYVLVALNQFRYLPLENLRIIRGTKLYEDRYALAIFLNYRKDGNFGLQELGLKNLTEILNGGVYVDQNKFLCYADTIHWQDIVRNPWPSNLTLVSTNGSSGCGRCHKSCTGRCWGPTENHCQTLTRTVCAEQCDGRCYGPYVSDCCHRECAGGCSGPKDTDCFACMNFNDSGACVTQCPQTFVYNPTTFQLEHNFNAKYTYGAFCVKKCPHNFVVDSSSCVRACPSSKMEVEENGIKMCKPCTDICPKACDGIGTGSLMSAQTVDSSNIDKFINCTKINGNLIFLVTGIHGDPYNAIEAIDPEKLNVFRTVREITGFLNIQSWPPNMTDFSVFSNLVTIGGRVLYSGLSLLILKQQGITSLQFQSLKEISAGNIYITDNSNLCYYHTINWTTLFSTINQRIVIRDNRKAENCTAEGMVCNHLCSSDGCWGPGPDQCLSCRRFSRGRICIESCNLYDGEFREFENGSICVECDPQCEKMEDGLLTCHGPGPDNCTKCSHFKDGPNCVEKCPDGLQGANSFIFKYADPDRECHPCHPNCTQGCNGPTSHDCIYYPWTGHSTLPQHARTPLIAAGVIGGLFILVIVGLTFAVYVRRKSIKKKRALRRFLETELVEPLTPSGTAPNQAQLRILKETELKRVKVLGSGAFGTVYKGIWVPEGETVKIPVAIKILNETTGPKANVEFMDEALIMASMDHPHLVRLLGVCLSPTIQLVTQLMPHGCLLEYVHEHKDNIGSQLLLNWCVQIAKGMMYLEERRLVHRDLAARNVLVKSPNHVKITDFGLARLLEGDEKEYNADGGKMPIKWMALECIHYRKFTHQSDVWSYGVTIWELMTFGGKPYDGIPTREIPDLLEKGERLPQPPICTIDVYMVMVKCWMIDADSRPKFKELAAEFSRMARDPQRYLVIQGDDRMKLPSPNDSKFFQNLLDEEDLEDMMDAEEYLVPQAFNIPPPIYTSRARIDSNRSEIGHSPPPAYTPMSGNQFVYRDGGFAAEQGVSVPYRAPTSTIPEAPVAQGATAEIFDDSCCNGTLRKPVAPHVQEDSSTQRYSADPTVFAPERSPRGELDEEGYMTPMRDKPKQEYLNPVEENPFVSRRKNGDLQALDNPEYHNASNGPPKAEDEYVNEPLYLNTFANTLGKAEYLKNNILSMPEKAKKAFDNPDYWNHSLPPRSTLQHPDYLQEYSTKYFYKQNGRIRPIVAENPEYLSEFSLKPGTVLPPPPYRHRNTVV
Chain of Ephrin type-A receptor 5 (Homo sapiens) (P54756 whole entry): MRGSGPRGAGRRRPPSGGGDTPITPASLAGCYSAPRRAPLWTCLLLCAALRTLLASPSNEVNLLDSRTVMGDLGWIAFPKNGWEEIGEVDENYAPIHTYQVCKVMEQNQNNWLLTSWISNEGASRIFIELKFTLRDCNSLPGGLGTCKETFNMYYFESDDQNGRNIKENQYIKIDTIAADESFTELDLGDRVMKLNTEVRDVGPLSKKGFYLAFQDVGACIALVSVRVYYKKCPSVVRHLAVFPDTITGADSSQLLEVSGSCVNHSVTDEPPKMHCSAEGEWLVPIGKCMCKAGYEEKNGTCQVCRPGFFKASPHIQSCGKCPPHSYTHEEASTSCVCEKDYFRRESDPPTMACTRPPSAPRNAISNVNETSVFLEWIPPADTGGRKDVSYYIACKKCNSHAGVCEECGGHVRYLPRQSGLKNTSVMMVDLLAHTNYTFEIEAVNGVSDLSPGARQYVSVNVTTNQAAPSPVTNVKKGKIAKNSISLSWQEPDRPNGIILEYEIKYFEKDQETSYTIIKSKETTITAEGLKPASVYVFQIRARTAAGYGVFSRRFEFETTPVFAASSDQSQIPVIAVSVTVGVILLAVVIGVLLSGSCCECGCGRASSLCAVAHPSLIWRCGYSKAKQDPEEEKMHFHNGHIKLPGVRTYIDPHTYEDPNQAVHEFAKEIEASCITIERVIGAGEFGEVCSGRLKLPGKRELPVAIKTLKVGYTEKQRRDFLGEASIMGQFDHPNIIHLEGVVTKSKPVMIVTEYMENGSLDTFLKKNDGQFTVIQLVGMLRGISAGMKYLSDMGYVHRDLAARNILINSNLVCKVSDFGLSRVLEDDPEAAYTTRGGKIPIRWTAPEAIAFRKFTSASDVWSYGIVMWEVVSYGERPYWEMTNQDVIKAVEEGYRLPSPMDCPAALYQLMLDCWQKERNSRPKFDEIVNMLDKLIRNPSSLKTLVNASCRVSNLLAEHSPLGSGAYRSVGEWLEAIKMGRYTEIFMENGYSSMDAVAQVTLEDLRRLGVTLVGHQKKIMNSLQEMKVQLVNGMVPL
Chain of Focal adhesion kinase 1 (Homo sapiens) (Q05397 2-1052 limits assumed): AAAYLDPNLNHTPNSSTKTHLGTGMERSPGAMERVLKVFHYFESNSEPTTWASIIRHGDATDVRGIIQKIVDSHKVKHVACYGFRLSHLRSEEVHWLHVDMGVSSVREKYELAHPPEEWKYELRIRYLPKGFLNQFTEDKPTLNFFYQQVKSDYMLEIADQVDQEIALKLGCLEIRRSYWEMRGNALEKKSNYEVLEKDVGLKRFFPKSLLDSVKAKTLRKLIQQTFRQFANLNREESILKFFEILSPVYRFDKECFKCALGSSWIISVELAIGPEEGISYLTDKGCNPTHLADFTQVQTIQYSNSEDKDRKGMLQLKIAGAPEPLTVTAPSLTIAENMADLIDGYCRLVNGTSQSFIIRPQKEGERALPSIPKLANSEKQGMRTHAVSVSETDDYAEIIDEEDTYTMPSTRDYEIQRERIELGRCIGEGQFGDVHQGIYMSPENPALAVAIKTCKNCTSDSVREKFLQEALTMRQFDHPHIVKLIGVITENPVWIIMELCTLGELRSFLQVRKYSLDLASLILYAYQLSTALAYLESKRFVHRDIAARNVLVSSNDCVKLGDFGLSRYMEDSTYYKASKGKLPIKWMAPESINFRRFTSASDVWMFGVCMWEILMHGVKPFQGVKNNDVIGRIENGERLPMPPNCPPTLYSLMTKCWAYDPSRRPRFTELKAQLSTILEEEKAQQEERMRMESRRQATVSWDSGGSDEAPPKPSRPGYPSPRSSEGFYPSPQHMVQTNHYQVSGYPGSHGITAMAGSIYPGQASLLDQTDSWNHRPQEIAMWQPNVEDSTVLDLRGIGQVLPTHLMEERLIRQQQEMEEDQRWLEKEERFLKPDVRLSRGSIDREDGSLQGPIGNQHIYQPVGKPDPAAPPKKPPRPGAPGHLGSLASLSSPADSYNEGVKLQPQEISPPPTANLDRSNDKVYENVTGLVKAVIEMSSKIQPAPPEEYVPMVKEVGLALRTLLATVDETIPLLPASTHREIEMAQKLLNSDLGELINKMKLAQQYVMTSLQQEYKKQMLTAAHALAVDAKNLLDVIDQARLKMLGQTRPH

For the compound `O=C(O)/C=C/c1cc(Br)c(Br)c(Br)c1Br`, the residual activity in [1] amounted to 79%; in [2], 109%; in [3], 92%; in assay [4], 100%; in assay [5], 99%; in assay [6], 101%. Moreover, the residual activity in assay [7] is 89%; in assay [8], 105%; in assay [9], 90%; in assay [10], 59%; in [11], 45%; in assay [12], 98%.
Turning to `Fc1ccc(-c2nc3n(c2-c2ccncc2)CCS3)cc1`, the residual activity in assay [1] was found to be 90%; in [13] it was 89%; in assay [2] it was 99%; in assay [3], 84%; in assay [4] it was 97%; in assay [5], 70%. Moreover, the residual activity in assay [14] turned out to be 91%.

Source of the values: ChEMBL document CHEMBL2218924, “A broad activity screen in support of a chemogenomic map for kinase signalling research and drug discovery” (Biochem J, 2013).
